# Experimental data as given in PubChem BioAssay (EPA / NIEHS).
# Values joined by “and” are separate entries in the source; they are usually repeats but may differ in a detail not shown here. Equal entries are not always repeated. The source holds several records for some structures; these can differ, active in one and inactive in another. Active and inactive are the calls of the source. How the source made its calls: active means hit-call score of the fitted dose curve at least 0.9, where 1 is the maximum; inactive means score below 0.9.
# Key:
# [1] = read-out: Plasminogen activator inhibitor-1 (PAI1), SERPINE1 (gene 5054); assay: BSK_KF3CT_PAI1: BioMAP Diversity Plus: KF3CT Assay for Plasminogen activator inhibitor-1 (PAI1) Biomarker Activity (AID 2284252); details: primary human keratinocytes with fibroblasts
# Procedure, shortened: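 ELISA read-out of PAI-1 taken 24 h after chemical treatment of a human skin primary co-culture of keratinocytes and foreskin fibroblasts. Increases over DMSO-treated wells defined activity.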
# [2] = read-out: Monocyte Chemoattractant Protein-1 (MCP1), CCL2 (gene 6347); assay: BSK_IMphg_MCP1: BioMAP Diversity Plus: IMphg Assay for Monocyte Chemoattractant Protein-1 (MCP1) Biomarker Activity (AID 2284253); details: primary human endothelial cells with macrophages
# Procedure, shortened: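 Human venular endothelial cells co-cultured with macrophages; MCP-1 measured by ELISA 24 hours post-dose and fitted against DMSO. Cytotoxicity monitored by SRB total-protein staining in parallel cultures.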
# [3] = read-out: Interleukin-8 (IL8), CXCL8 (gene 3576); assay: BSK_KF3CT_IL8: BioMAP Diversity Plus: KF3CT Assay for Interleukin-8 (IL8) Biomarker Activity (AID 2284254); details: primary human keratinocytes with fibroblasts
# Procedure, shortened: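 Using parallel SRB-stained cultures to flag overt toxicity, the study quantified IL-8 by ELISA in human keratinocyte–foreskin fibroblast co-cultures 24 h after dosing, with DMSO as negative control and baseline.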
# [4] = read-out: Macrophage Inflammatory Protein-1 Alpha (MIP1a), CCL3 (gene 6348); assay: BSK_IMphg_MIP1a: BioMAP Diversity Plus: IMphg Assay for Macrophage Inflammatory Protein-1 Alpha (MIP1a) Biomarker Activity (AID 2284255); details: primary human endothelial cells with macrophages
# Procedure, shortened: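 Co-culture of human venular endothelial cells and macrophages exposed to compounds for 24 h; MIP-1a measured by ELISA relative to DMSO. Cytotoxicity assessed in parallel cultures by sulforhodamine B total-protein staining at 560 nm.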
# [5] = read-out: Plasminogen activator inhibitor-1 (PAI1), SERPINE1 (gene 5054); assay: BSK_MyoF_PAI1: BioMAP Diversity Plus: MyoF Assay for Plasminogen activator inhibitor-1 (PAI1) Biomarker Activity (AID 2284256); details: primary human lung fibroblasts;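 on outcome: PAI-1 protein level measured by ELISA in fibroblast cultures; PAI-1 read 24 h after compound addition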
# Procedure, shortened: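 In this multiplexed primary-cell system, fibroblasts from human lung received compound for 24 h before ELISA detection of PAI-1; overt toxicity was checked by SRB (0.1%, TCA-fixed, 560 nm) in parallel wells.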
# CD69, CD69 (gene 969) = assay: BSK_IMphg_CD69: BioMAP Diversity Plus: IMphg Assay for CD69 Biomarker Activity (AID 2284257); details: primary human endothelial cells with macrophages
# Experimental: BSK_IMphg is a cell-based, multiplexed-readout assay that uses venular endothelial cells and macrophages, a human vascular primary cell, with measurements taken at 24 hours after chemical dosing in a microplate: 96-well plate.BSK_IMphg_CD69 is an assay component measured in the BSK_IMphg assay. It measures CD69 antibody related to regulation of gene expression using ELISA technology.Data from the assay component BSK_IMphg_CD69 was analyzed at the endpoint, BSK_IMphg_CD69, in the positive analysis fitting direction relative to DMSO as the negative control and baseline of activity. Using a type of binding reporter, gain or loss-of-signal activity can be used to understand protein changes. To generalize the intended target to other relatable targets, this assay endpoint is annotated to the 'cytokine' intended target family, where the subfamily is 'inflammatory factor'.
# The levels of cell surface (or secreted, indicated by the prefix "s") biomarker endpoints were measured by ELISA. Overt cytotoxicity to cells in confluent adherent cultures (all systems other than the BT system) was assessed by measuring total protein levels using sulforhodamine B (SRB) staining in parallel cultures at the time of biomarker measurements, indicated as SRB endpoints. For proliferation assays for adherent cell types, individual cell types are cultured at sub-confluence and relative cell numbers quantified by SRB staining at time points optimized for each system (48 h: 3C and CASM3C systems; 72 h: BT and HDF3CGF systems; 96 h: SAg system). SRB was performed by staining cells with 0.1% SRB after fixation with 10% TCA and reading wells at 560 nm.Viability and proliferation of PBMC (T cells) was quantified by Alamar Blue reduction for the SAg and BT systems. […] Then, Alamar Blue (20 uL/well) (Invitrogen, Cat DAL1100) was added for 6 h, and the plates were read with a fluorescence microplate reader at 546/580 nm (excitation/emission). […] Plates were read after 6 h.
# [6] = read-out: Eotaxin 3, CCL26 (gene 10344); assay: BSK_BF4T_Eotaxin3: BioMAP Diversity Plus: BF4T Assay for Eotaxin 3 Biomarker Activity (AID 2284258); details: primary human bronchial epithelial cells with fibroblasts
# Procedure, shortened: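 Co-culture of human bronchial epithelial cells and dermal fibroblasts, exposed to chemicals for 24 h versus DMSO. Eotaxin-3 quantified by ELISA; cytotoxicity checked in parallel cultures by sulforhodamine B total-protein staining.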
# [7] = read-out: Monocyte Chemoattractant Protein-1 (MCP1), CCL2 (gene 6347); assay: BSK_BF4T_MCP1: BioMAP Diversity Plus: BF4T Assay for Monocyte Chemoattractant Protein-1 (MCP1) Biomarker Activity (AID 2284259); details: primary human bronchial epithelial cells with fibroblasts
# Procedure, shortened: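 Co-culture of bronchial epithelial cells and dermal fibroblasts dosed with chemical; MCP-1 measured by ELISA 24 h later. Activity fitted in positive direction versus DMSO; cytotoxicity checked by SRB staining in parallel cultures.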
# [8] = read-out: Intercellular Adhesion Molecule 1 (ICAM1), ICAM1 (gene 3383); assay: BSK_BF4T_ICAM1: BioMAP Diversity Plus: BF4T Assay for Intercellular Adhesion Molecule 1 (ICAM1) Biomarker Activity (AID 2284260); details: primary human bronchial epithelial cells with fibroblasts
# Procedure, shortened: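 Co-culture of human bronchial epithelial cells and dermal fibroblasts exposed 24 h to chemical; cell-surface ICAM-1 quantified by ELISA. Parallel SRB total-protein staining assessed cytotoxicity; activity fitted relative to DMSO.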
# [9] = read-out: Interleukin-8 (IL8), CXCL8 (gene 3576); assay: BSK_MyoF_IL8: BioMAP Diversity Plus: MyoF Assay for Interleukin-8 (IL8) Biomarker Activity (AID 2284261); details: primary human lung fibroblasts
# Procedure, shortened: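 DMSO-normalised, upward-fitted IL-8 ELISA signal; human lung fibroblasts, 24 h chemical treatment.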
SMILES,outcome [1],outcome [2],outcome [3],outcome [4],outcome [5],"outcome (CD69, CD69 (gene 969))",outcome [6],AC50 [7],outcome [7],outcome [8],outcome [9],AC50 [5],AC50 [1],"AC50 (CD69, CD69 (gene 969))",AC50 [6]
O=C(O)C(F)(F)C(F)(F)C(F)(F)C(F)(F)C(F)(F)C(F)(F)C(F)(F)F,inactive,inactive,inactive,inactive,inactive,inactive,inactive,50.1 µM (active),inactive,inactive,inactive,,,,
ClC1C(Cl)C(Cl)C(Cl)C(Cl)C1Cl (configuration not stated),,,,,inactive,,,,,,inactive,0.295 µM (active),,,
O=S(=O)(O)C(F)(F)C(F)(F)C(F)(F)C(F)(F)C(F)(F)C(F)(F)C(F)(F)C(F)(F)F,,inactive,inactive,inactive,inactive,inactive,inactive,44.6 µM (active),inactive,inactive,inactive,,24.4 µM (active) [middle of 4 runs],30 µM (active),17.2 µM (active) and 1.82 µM (active)
